Compounds without any hit were thinned out: in the full panel of roughly 83,000, 20% have a hit.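 How to read the values: 0–100, growth inhibition (40 = 60% inhibited); 0, no net growth; -100 to 0, cell death (-40 = 40% of starting cells died; -100 = all dead).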 Active and inactive are the calls of the source. The calls were made as follows: active = growth percent below 10; inactive = the rest.
Each compound was assayed on HL-60(TB) leukemia (assay: NCI-60 one-dose screen, 48 h (100 = growth as untreated, 0 = no growth, -100 = all killed)). Settings: 10 µM unless noted.

Row | Structure (SMILES) | growth
1 | O=C(NS(=O)(=O)c1ccccc1)n1cc(-c2ccncc2)c(-c2cc(O)cc(Cl)c2)n1 | 103% (inactive)
2 | O=C(/C=C/c1ccccc1)c1cccc2ccccc12 | 33.7% (inactive)
3 | Cc1ccc(C(=O)c2ccc(CC(=O)NN3C(=O)c4ccccc4C3=O)n2C)cc1 | 100% (inactive)
4 | N=C(N)c1ccc(-c2ccc(-c3ccccc3)o2)cc1 | -62% (active)
5 | Clc1nc2ccc(Br)cc2cc1-c1nc2ccccc2[nH]1 | 87.6% (inactive)
6 | CCOc1nc(-c2ccccc2)cc2c(O)c(C(=O)n3nc(C)cc3C)[nH]c(=O)c12 | 103% (inactive)
7 | CCOC(=O)c1ccc(N2NC(=O)/C(=C/c3ccc([N+](=O)[O-])o3)C2=O)cc1 | 85.5% (inactive)
8 | O=C(Nc1ncc(Cc2ccccc2)s1)c1ccc2c(c1)OCCO2 | -48.6% (active)
9 | CCC(C)[C@H](NC(C)=O)C(=O)N[C@@H](CCCNC(=N)N)C(=O)N[C@@H](CCCCN)C(=O)N[C@@H](CC1CCC(O)CC1)C(=O)NC(C(=O)N[C@@H](CCSC)C(=O)N[C@@H](CCCNC(=N)N)C(=O)N[C@@]1(C)CCC/C=C\CCC[C@@](C)(C(=O)NC(C(=O)N[C@@H](CCC(=O)O)C(=O)N[C@@H](CC(C)C)C(=O)N[C@H](C(=O)N[C@@H](CCC(=O)O)C(N)=O)C(C)C)[C@@H](C)O)NC(=O)[C@H](CCC(N)=O)NC(=O)[C@H](CC(C)C)NC(=O)[C@H](CC(C)C)NC1=O)[C@@H](C)O (stereo not given in full) | 97.3% (inactive)
10 | O=C(/C=C\c1cccc([N+](=O)[O-])c1)c1ccccc1 | -43.8% (active)
11 | OC(COc1cccc2ccccc12)CN1CCN(c2ccccc2)CC1 (stereo not given) | 90.9% (inactive)
12 | c1ccc(-c2cn3ccnc3c(-c3ccc4c(c3)ncn4C3CCCCC3)n2)cc1 | 80.7% (inactive)
13 | O=C(N/N=C/c1ccc([N+](=O)[O-])cc1)c1ccc2nc(-c3ccc(Cl)cc3)[nH]c2c1 | 6.58% (active)
14 | COc1cc2nnn3c4ncccc4c(N=O)c3c2cc1OC | -31.5% (active)
15 | CC(C)C1=C[C@@]23CC[C@@H]4[C@](C)(CCC[C@@]4(C)C(=O)N4CCCNCC4)[C@H]2C[C@@H]1[C@H]1C(=O)CCC(=O)[C@H]13 | 100% (inactive)
16 | Nc1nc(-c2cccnc2)nc2c1sc(=S)n2-c1ccccc1 | 99.3% (inactive)
17 | CCNc1nc(N2CC(=O)Nc3cc(OC)ccc32)c2ccccc2n1 | -4.51% (active)
18 | COC(=O)CNC(=O)[C@]12CCC(C)(C)C[C@H]1C1=CC[C@@H]3[C@@]4(C)Cc5c([nH]c6ccccc56)C(C)(C)[C@@H]4CC[C@@]3(C)[C@]1(C)CC2 | 76.9% (inactive)
19 | O=C(Nc1ncc(Cc2cccc(C(F)(F)F)c2)s1)C1COc2ccccc2O1 (stereo not given) | 98.5% (inactive)
20 | CC(C)(C)n1cc(-c2ccnc(NCCCNS(=O)(=O)c3ccc(Br)cc3)c2)c(-c2cccc(O)c2)n1 | 3.72% (active)

Row | Structure (SMILES) | growth
21 | COc1ccc2[nH]c(=O)c(CNc3ccc(Nc4nccc(-c5ccc(Cl)cc5)n4)cc3)cc2c1 | 78.2% (inactive)
22 | CCNCc1ccc(O)c2ncccc12 | 13.1% (inactive)
23 | CNC(=O)c1cc(Oc2ccc3c(c2)sc2nc(-c4ccc(NC(=O)Nc5ccc(Cl)c(C(F)(F)F)c5)cc4)cn23)ccn1 | 32.2% (inactive)
24 | C[C@]12C=CC(=O)C=C1[C@@H](F)C[C@@H]1[C@@H]2[C@@H](O)C[C@@]2(C)[C@H]1CC[C@]2(O)C(=O)CO | 107% (inactive)
25 | O=C(O)c1cccc2cccc(-c3c4ccc(=O)c(O)c-4oc4c(O)c(O)ccc34)c12 | 67.6% (inactive)
26 | CC(CCC(=O)O)[C@H]1CCC2C3C(=O)C[C@@H]4CC(=O)CC[C@]4(C)C3CC(=O)[C@@]21C (stereo not given in full) | 106% (inactive)
27 | COc1ccc(C(=O)NC(=O)Nc2ccc3c(c2)NC(=O)/C3=C\c2[nH]c(C)c(C(=O)O)c2C)cc1 | 95.2% (inactive)
28 | CC1=C(NCCN2CCCC2)C(=O)c2c(OCc3cccc(Cl)c3)cccc2C1=O | 94.1% (inactive)
29 | CN(CCC#N)c1ccc(/C=C(\C#N)c2cccc(C(F)(F)F)c2)cc1 | 69.5% (inactive)
30 | Cn1c(-c2ccccc2)cc(=O)n1-c1ccccc1 | 109% (inactive)
31 | O=C(O)c1cccc([N+](=O)[O-])c1/C=C/c1ccccc1 | 97.4% (inactive)
32 | O=C(O)c1cn(C2CC2)c2cc(N3CCN(Cc4nnc(Nc5ccccc5)o4)CC3)c(F)cc2c1=O | 91.4% (inactive)
33 | CC(C)(C)CC(C)(C)NC(=O)Nc1ncccc1OCc1ccccc1 | 90.5% (inactive)
34 | COC(=O)c1ccc(NC(N)=NCC(C)(C)COc2ccc(C(F)(F)F)cc2)nc1 | -49% (active)
35 | COc1ccc([C@H]2[C@H](C(=O)Nc3cccnc3)c3ccccc3C(=O)N2c2ccccc2)cc1 | 90.2% (inactive)
36 | COC(=O)[C@]12CC[C@@H](C)[C@H](C)[C@@H]1C1=CC(=O)[C@@H]3[C@@]4(C)C[C@@H](O)[C@H](O)[C@@]5(C)COC(=C45)C[C@@]3(C)[C@]1(C)CC2 | 41.9% (inactive)
37 | COc1ccc(C(=O)/C=C/c2cc3c(c(OC)c2)OCC(=O)N3)cc1 | 6.81% (active)
38 | COCc1cnccc1NC1CCCCCC1 | 86.2% (inactive)
39 | CC(=O)c1cnc(-c2ccccc2)nc1CBr | 41.5% (inactive)
40 | Cc1nc(S(=O)(=O)c2ccccc2)c(S(=O)(=O)Cc2ccc([N+](=O)[O-])cc2)o1 | 89.9% (inactive)

From PubChem BioAssay (NCI)
